Screening results (PubChem BioAssay)
This is a sample that favours compounds with a hit; in the whole collection about 21% have one here.
CHX counter: Cycloheximide Counterscreen for Small Molecule Inhibitors of Shiga Toxin; cell reporter, cycloheximide protein synthesis inhibition counterscreen; max response, %; hit rate 12% among 300,000; AID 2314, 2010; in the data active = max response mostly above about 13%, no sharp cut-off; inactive = mostly below about 14%; also: read at 38.3 µM for the half of the compounds with a filed dose; 0% is about no effect
Shiga inhibitor: A qHTS for Small Molecule Inhibitors of Shiga Toxin; Vero cells, Shiga toxin protein synthesis inhibition reporter; inhibition, % at 38.7 µM; hit rate 9.2% among 290,000; AID 2315, 2010; in the data active = inhibition mostly above about 28%, no sharp cut-off; inactive = mostly below about 43%; also: 0% is about no effect
Pf growth 96h: Primary qHTS for delayed death inhibitors of the malarial parasite plastid, 96 hour incubation | Potency, µM (highest dose often 28.7 µM), for the others: top-dose activity change, negative = inhibition, most hits filed as inhibitors | hit rate 6.9% among 320,000 | P. falciparum luciferase reporter growth, 96 h | AID 504834, 2011; also: potency is read from the fitted curve at half-maximal effect; % is scaled to controls: 0 for no effect and ±100 for the full control effect
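Infected RBCs, 2% Hct / 0.05% parasitemia final; luciferase-reporter P. falciparum; cpd 96 h, 37 C, 5% CO2; luciferase detection reagent; luminescence.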
Pf growth 48h: Primary qHTS for delayed death inhibitors of the malarial parasite plastid, 48 hour incubation; P. falciparum luciferase growth in erythrocytes, 48 h; Potency, µM (top dose mostly 28.7 µM), without a hit: top-dose activity change, negative = inhibition, hits mostly inhibitors; hit rate 5.9% among 310,000; also: potency is read from the fitted curve at half-maximal effect; % is scaled to controls: 0 for no effect and ±100 for the full control effect
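Luciferase-expressing P. falciparum in infected erythrocytes (2% hematocrit, 0.1% parasitemia final) in RPMI 1640/0.5% Albumax were exposed to compound for 48 hours at 37 C, 5% CO2; growth read as luminescence.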
NS1 inh: qHTS Assay for Inhibitors of Influenza NS1 Protein Function | Potency, µM (series often up to 46.1 µM), for the others: at the top dose activity, positive = more growth | hit rate 0.4% among 270,000 | AID 2326, 2010; calls by dose curve; also: potency is read from the fitted curve at half-maximal effect; actives are rising curves; nearly all actives have a fitted effect of over 50% in size
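Growth recovery, yeast-based: influenza A NS1 expressed in S. cerevisiae causes slow growth, and suppressors are detected by OD600. The parent strain without NS1 is used as positive control.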
SARS PLpro yeast: qHTS of Yeast-based Assay for SARS-CoV PLP | S. cerevisiae expressing SARS-CoV PLpro, growth rescue | hit rate 0.19% among 330,000 | AID 485353, 2010 | Potency, µM (titrated, usually from 32.9 µM), inactives show top-dose activity, positive = growth rescue, hits mostly activators; calls by dose curve; also: potency is read from the fitted curve at half-maximal effect; 0% is about no effect; nearly all actives have a fitted effect of over 55% in size
The depositor's hits bear a star; i = inactive; ? = inconclusive; nt = no result shown; + = active, no number; [ ] = remark or other dose. Unless noted, calls follow the shape of the dose curve; as a rule, active = well fitted inhibition curve with a large enough effect; inconclusive = small, poorly fitted or top-dose-only effect, or another doubt; inactive = no such curve, though single readings can be large or run the other way.

SMILES	CHX counter	Shiga inhibitor	Pf growth 96h	Pf growth 48h	NS1 inh	SARS PLpro yeast
Cc1cc(C)cc(Nc2c(F)c(F)c(F)c(F)c2C(=O)O)c1	6	-11	201%	-5%	nt	2%
COc1ccc(-n2ncc3c2CC(C)(C)CC3NC(=O)c2ccoc2C)cc1 (configuration not stated)	17*	15	?	?	-5%	nt
COc1ccc(C2C(C(=O)c3ccc(C)o3)=C(O)C(=O)N2Cc2cccnc2)cc1OC (configuration not stated)	-2	3	-4%	18%	-7%	-4%
Cc1cccc(Nc2nnc(C)c(=O)n2N)c1	-3	-5	67%	-12%	18%	6%
COC(=O)[C@@H]1CC[C@H](C)[C@@H](c2ccc(C)cc2)N1C(=O)c1ccc(/C=N/OC[C@@H](O)[C@H]2O[C@@H]3OC(C)(C)O[C@@H]3[C@H]2O)cc1	-5	-8	?	?	-65%	-4%
O=C(CN1C(=O)c2ccccc2C1=O)N1CCN(C2c3ccccc3-c3ccccc32)CC1	-1	-4	?	3%	-8%	-1%
CC12CC3CC(C)(C1)CC(Nc1nc(N4CCOCC4)nc4ccccc14)(C3)C2	-1	-10	1.3µM*	1.7µM*	-1%	0%
CCC(Oc1ccccc1)C(=O)N(CC)CC(=O)NCc1ccc(F)cc1 (configuration not stated)	nt	nt	3%	?	nt	-4%
COc1ccc(C(=O)N2CCCCCC2)cc1S(=O)(=O)N1CCOCC1	-2	3	-12%	6%	6%	2%
CC(C)Oc1ccc(C(=O)NCC(=O)N2CCN(S(=O)(=O)/C=C/c3ccccc3)CC2)cc1	nt	nt	?	15µM*	nt	-6%
O=c1cc(-c2ccccc2)[nH]c2nc3ccccc3n12	40*	64*	?	?	-52%	-17%
O=C(CN1C(=O)c2ccccc2S1(=O)=O)NCc1c(F)cccc1F	nt	nt	28%	?	nt	2%
O=C(/C=C/c1cccs1)Nc1ccncc1	44*	63*	6%	58%	7%	-5%
Cc1c(C2Nc3ccccc3C(=O)N2O)cnn1C (configuration not stated)	17*	-2	25%	30%	2%	-25%
CC1=C(C(=O)N2CCOCC2)C(c2ccccc2F)NC(=O)N1 (configuration not stated)	5	-6	6%	0%	1%	-1%
COc1ccc(CNC(=O)CCNC(=O)c2ccc(C(C)(C)C)cc2)cc1OC	nt	nt	?	-11%	nt	-1%
ClC(Br)=C(n1cnc2ccccc21)n1cnc2ccccc21	-4	-23	3%	10µM*	-7%	0%
O=C(O)c1ccc(/C=N/Nc2ccc(F)cc2F)cc1	40*	131*	i	i	nt	-1%
COc1cc(Cl)cc(C2NC(=S)NC(c3ccccc3)=C2C(C)=O)c1OCC(=O)O (configuration not stated)	-1	-5	?	?	18%	0%
C=CCc1cccc(CNc2nc3ccccc3n2CC)c1O	-1	-9	nt	15µM*	-92%	0%
O=c1oc(-c2ccc(Br)cc2)nc2ccccc12	26*	nt	5.9µM*	3%	-18%	2%
Clc1ccc(OCC#CCN2CCCC2)cc1	23*	61*	16%	57%	2%	0%
CCc1ccc(NC(=S)N2CCCC(C(F)(F)F)C2)cc1 (configuration not stated)	16*	40	66%	31%	nt	19%
Cc1cccc(S(=O)(=O)c2c(N)n(/N=C/c3ccco3)c3nc4ccccc4nc23)c1	-1	-12	-19%[5.75 µM]	8.3µM*	?	7%
Cc1c(C(=O)NCCCN2CCCCC2)oc2ccc3c(c12)C(O)CC1(CCCCC1)O3 (configuration not stated)	-2	-9	22%	8.3µM*	4%	-1%
SMILES	CHX counter	Shiga inhibitor	Pf growth 96h	Pf growth 48h	NS1 inh	SARS PLpro yeast
O=C(CSc1nc2ccccc2o1)c1ccc2c(c1)OCCO2	40*	98*	nt	79%	1%	2%
CCN1C(=NCCOC)N[C@@H](c2ccccc2)[C@H](C(=O)OC)[C@H]1C	5	-6	8%	36%	-1%	4%
CC(=O)NC(CC(=O)Nc1ccc2c(c1)OCCO2)c1ccccc1 (configuration not stated)	20*	52	64%	40%	-8%	-1%
COc1ccc(C(=O)N2CCN(C(C)=O)CC2)cc1S(=O)(=O)N1CCOCC1	-4	-4	?	-19%	nt	0%
CCOCC(=O)Nc1ccc([N+](=O)[O-])cc1C	8	24	41%	67%	nt	0%
COc1ccccc1C(=O)Nc1ccc(C(=O)Nc2ccccc2C(=O)O)cc1	-4	-17	-1%	15%	-5%	-1%
Cc1ccnc(NS(=O)(=O)c2ccc(NC(=O)c3ccc(Cl)cc3[N+](=O)[O-])cc2)n1	7	-6	?	-24%	1%	-2%
Cc1cc(C)cc(C(=O)Nc2cccnc2)c1	2	nt	?	27%	-24%	-11%
COc1ccc(CNCCC(c2ccc(OC(C)C)cc2)c2ccccc2OC)cc1OC (configuration not stated)	-9	-4	?	13µM*	0%	-4%
O=C1CCN1C1(C(=O)NC2CCCCC2)CCCC1	-4	5	?	-6%	9%	-2%
N/C(=N\OC(=O)Cc1ccc(-c2ccccc2)cc1)c1cccc([N+](=O)[O-])c1	-2	-19	38%	31%	17%	3%
CCN(CC)CCCN(C(=O)c1ccc(OC)cc1)c1nc(-c2ccc(OC)cc2)cs1	-15	-15	-29%	1.3µM*	-21%	-1%
O=C(N/N=C/c1c[nH]c2ccccc12)c1cccc([N+](=O)[O-])c1	26*	17	?	25%	14%	-10%
COCCNC(=O)c1cc2cc(Br)cc(OC)c2oc1=O	-2	16	?	12%	-3%	-1%
Cc1ccccc1NC(=O)Nc1nc2ccc(S(C)(=O)=O)cc2s1	14	+	?	44%	6%	6%
Cc1ccc(C)c(S(=O)(=O)NCC(=O)OCC(=O)Nc2sccc2C(N)=O)c1	nt	nt	18%	-13%	nt	2%
COc1ccc(C(CNC(=O)c2cc3ccccc3cc2O)N2CCOCC2)cc1 (configuration not stated)	nt	nt	10µM*	9.3µM*	nt	2%
